# Measured values published in PubChem BioAssay (NCI).
# This is part of a sample that, as a whole, favours compounds with a hit. Of some 83,000 tested, about 20% had one in any assay.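 Interpretation: 100, growth as untreated; towards 0, rising growth inhibition; 0, no net growth; 0 to -100, cell death. Compounds scoring below 10 were considered active.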 Active and inactive are the calls of the source.
# Tested on: SK-MEL-2 melanoma
# Assay: NCI-60 one-dose screen, 48 h (100 = growth as untreated, 0 = no growth, -100 = all killed)
# Conditions: 10 µM unless noted
# Protocol: Growth inhibition of the SK-MEL-2 human tumor cell line is measured as a screen for anti-cancer activity. Cells are grown in 96 well plates and exposed to the test compound for 48 hours. Compounds are tested at a single concentration, which is 10^-5 M for most compounds. The reported endpoint is percent growth (GI% or GIPRCNT), where numbers from 0 - 100% represent growth inhibition, and numbers from -100% - 0 represent cell death. For example, a value of 40 represents 60% growth inhibition. A value of 0 means no net growth occurred over the course of the experiment. A value of -40 indicates 40% of cells at the beginning of the experiment died by the end of the experiment. A value of -100 means all cells are dead at the end of the experiment.
# NCI-60 Human Tumor Cell Lines Screen was performed using the standard one-dose NCI protocol, which is described in more detail at https://dtp.cancer.gov/discovery_development/nci-60/default.htm.
# Compounds with GIPRCNT values below 10 were considered active. Activity score was based on GIPRCNT using the following formula: […]
# Score is 0 for GIPRCNT values of 100 or above, 50 for GIPRCNT values of 0, and 100 for GIPRCNT values of -100.
row,Compound,growth
1,Cc1cc(C)c(S(=O)O)c(C)c1,97.8% (inactive)
2,COc1cc(/C=C/c2cc(/C=C/c3ccc(O)c(OC)c3)n(-c3ccccc3)n2)ccc1O,-48.1% (active)
3,COc1ccc(-c2c(-c3cc4c(c(OC)c3OC)OCO4)noc2N)cc1,63% (inactive)
4,CCOC(=O)c1sc(NC(=O)CN2CCC(Cc3ccccc3)CC2)nc1C,133% (inactive)
5,COc1ncnc2c1ncn2C/C(Br)=C(\Br)CCl,51.6% (inactive)
6,O=C1NC(=S)S/C1=C\c1cccc([N+](=O)[O-])c1,103% (inactive)
7,FC(F)(F)Oc1ccc2c(c1)C[C@H]1C[C@@H](c3ccoc3)N2O1,118% (inactive)
8,COc1ccc(-c2nc3sc(C)nn3c2-c2nc3cc(C)c(C)cc3[nH]2)cc1,104% (inactive)
9,COC(=O)c1c2c(c(C)[n+]([O-])c1C)C(=O)C=C(NCc1cccc(OC)c1)C2=O,-64.6% (active)
10,N#CCCN1CCN(CCC#N)C1=S,93.4% (inactive)
11,Cc1nc2nc(C(F)(F)F)[nH]c2nc1C,115% (inactive)
12,O=C1/C(=C/c2ccc([N+](=O)[O-])cc2)Oc2ccc(O)cc21,104% (inactive)
13,CCCCCCCC/C=C\CCCCCCCCOc1cccc(CC(=O)NCC[N+]2(C)CCOCC2)c1,104% (inactive)
14,O=[N+]([O-])c1cc2c(cc1Br)C1C(C3C2C(Cl)(Cl)C(Cl)=C(Cl)C3(Cl)Cl)C(Cl)(Cl)C(Cl)=C(Cl)C1(Cl)Cl (stereo not given),81.2% (inactive)
15,Clc1ccc(Nc2nc(Nc3ccccc3)nc(Nc3ccc(-c4cc(-c5ccc(Cl)cc5)on4)cc3)n2)cc1,64.2% (inactive)
16,Cn1c2c(cc(S(=O)(=O)c3ccccc3)c1=O)CCc1c-2cnn1-c1ccccc1Cl,105% (inactive)
17,C=C[C@H]1C[C@@H]2C[C@@H]3[C@H]4C/C=C\C(=O)NCCCC5NC(=O)C(=C(O)/C=C/[C@@H]4CC(=O)[C@H]3[C@@H]2[C@H]1C)C5=O (stereo not given in full),-54% (active)
18,COc1ccc(OC)c(/C=C2\Oc3cc(O)ccc3C2=O)c1,98.6% (inactive)
19,O=C(c1ccc2ncc(-c3nc(NC4CC4)ncc3F)n2c1)N1CCOCC1,27.7% (inactive)
20,Cc1cc(O)cc2c1[C@H]1CC[C@]3(C)[C@@H](O)CC[C@H]3[C@@H]1C=C2,86.4% (inactive)

row,Compound,growth
1,Clc1ccccc1Nc1ccc2nnc(-c3ccncc3)n2n1,100% (inactive)
2,CCC(C)[C@H]1O[C@]2(CC[C@@H]1C)C[C@@H]1C[C@@H](C/C=C(\C)[C@@H](OC3C[C@H](OC)C(O[C@H]4C[C@H](OC)[C@@H](O)[C@H](C)O4)[C@H](C)O3)[C@@H](C)/C=C/C=C3\CO[C@@H]4[C@H](O)C(C)=C[C@@H](C(=O)O1)[C@]34O)O2 (stereo not given in full),-9.26% (active)
3,O=C1/C(=C/c2ccc(Cl)cc2)N=C(c2ccccc2)N1CCc1cccs1,69.5% (inactive)
4,COc1ccc(/C=N/OCC(O)CN2CCC(O)CC2)cc1OC1CCCC1 (stereo not given),105% (inactive)
5,O=c1oc2ccccc2cc1-c1csc(N=Nc2c(O)[nH]c3ccc(Br)cc23)n1,107% (inactive)
6,O=C(N/N=C/c1ccc2c(c1)OCO2)c1cnn2c1NC(c1ccccc1)C2 (stereo not given),50.1% (inactive)
7,O=C1Nc2ccc(Cl)cc2/C1=N/N=C(c1ccccc1)c1ccccc1,103% (inactive)
8,CCC(=O)Nc1nnc(Cc2ccc(OC)c(OC)c2)s1,-6.77% (active)
9,C[C@@H](Oc1cc(-c2cnn(C3CC4(CCCNC4)C3)c2)cnc1N)c1c(Cl)ccc(F)c1Cl (stereo not given in full),-47.8% (active)
10,CC1CCCCN1S(=O)(=O)c1ccc(CN=C=S)cc1 (stereo not given),94.5% (inactive)
11,Brc1ccc(Br)nn1,-50.2% (active)
12,Cc1c(C(=O)Nc2nc(-c3ccccc3)cs2)nnn1-c1cccc2ccccc12,48.2% [50 µM] (inactive)
13,O=C1c2ccccc2-c2nnc(-c3ccc(Br)cc3)cc21,-0.262% (active)
14,Cc1ccc(S(=O)(=O)N(c2ccc(Cl)cc2)c2ccc(Br)cc2C(=O)O)cc1,107% (inactive)
15,CCCCC(O)Cn1ncc(C(=O)OCC)c1NC(=O)NCc1ccccc1C(F)(F)F (stereo not given),104% (inactive)
16,COc1cc(-c2ccc3cc(OC)c(OC)c(OC)c3c2)cc(OC)c1OC,61% (inactive)
17,NC(=O)c1cc(I)ccc1NC(=O)COc1ccc(Cl)cc1Cl,79.2% (inactive)
18,COc1ccc2nc(-n3nc(C)cc3C)c(-n3nc(C)cc3C)nc2c1,111% (inactive)
19,ONc1nc(NO)c2[nH]cnc2n1,96% (inactive)
20,O=C1CCC(N2Cc3c(C#CCCCNC(=O)c4cc5c(o4)C(=O)c4ccccc4C5=O)cccc3C2=O)C(=O)N1 (stereo not given),-26.6% (active)
